Screens deposited in PubChem by The Scripps Research Institute Molecular Screening Center.
Sampled rows, rich in hits. Any-hit rate of the full collection: about 4.1%.
ABHD5-PLIN5 inh: ABHD5-PLIN5 interaction inhibitors, primary screen, cell lysate, split luciferase complementation, luminescence; Perilipin-5 (Homo sapiens) + 1-acylglycerol-3-phosphate O-acyltransferase ABHD5 (Homo …; Split G. princeps luciferase complementation, 4 h; inhibition, % at 4 µM; hit rate 0.78% among 360,000;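 active means inhibition above the mean inhibition across every tested compound plus 3 SD, cut at about 22% in these data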;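 further: 0% = DMSO only wells and the 100% control is not disclosed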
LEDGF integ inh: blockers of LEDGF/p75-dependent integrase strand transfer – biochemical, TR-FRET, high throughput, primary screen | AID 743269, 2014 | hit rate 0.64% among 370,000 | inhibition, % at 3.7 µM | TR-FRET IN-LEDGF/p75 DNA integration, Eu/Cy5 | HIV-1 integrase (with human LEDGF/p75);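 active means inhibition above the screen-wide mean plus 3 SD, cut at about 13% in these data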;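 further: signal is the Cy5 over europium emission ratio at 671 and 618 nm; 0% = plate median of compound wells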
rCAG RNA binder: binders of r(CAG) RNA repeats, primary screen, biochemical, fluorescence; r(CAG) RNA repeat, TO-PRO-1 dye displacement fluorescence; inhibition, % at 3 µM; hit rate 1.3% among 370,000;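 active means inhibition above the plate cutoff, the mean of all test compounds on that plate plus 3 SD, cut at about 35% in these data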;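 further: 0% = DMSO alone and 100% = 100 µM mitoxantrone as full dye displacement; higher means more dye released from RNA so lower well fluorescence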
MBD2 DNA inh: inhibitors of MBD2 binding to methylated DNA, primary screen, biochemical, TR-FRET, DNA-binding domain, human. MBD2 binding to methylated oligonucleotide. inhibition, % at 4.4 µM. hit rate 0.31% among 370,000; in the data active means inhibition above about 13%
Target sequence (Q9UBB5 whole entry, looked up, the tested form may be a part): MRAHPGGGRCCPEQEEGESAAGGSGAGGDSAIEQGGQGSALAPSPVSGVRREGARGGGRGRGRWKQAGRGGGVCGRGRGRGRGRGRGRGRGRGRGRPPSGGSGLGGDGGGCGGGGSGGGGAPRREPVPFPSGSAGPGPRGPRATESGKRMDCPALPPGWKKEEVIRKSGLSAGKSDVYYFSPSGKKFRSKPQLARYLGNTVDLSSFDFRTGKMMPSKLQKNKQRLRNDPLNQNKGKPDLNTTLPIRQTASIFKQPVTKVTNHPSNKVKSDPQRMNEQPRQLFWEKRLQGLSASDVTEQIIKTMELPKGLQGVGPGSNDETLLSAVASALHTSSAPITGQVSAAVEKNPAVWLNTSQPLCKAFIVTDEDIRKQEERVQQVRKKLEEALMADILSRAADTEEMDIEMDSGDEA
UHRF1 binding: UHRF1 methylated DNA binding inhibitors, primary screen, counter-screen for MBD2 inhibitor project, biochemical, TR-FRET, human UHRF1, single concentration. hit rate 0.75% among 370,000. inhibition, % at 4.4 µM. UHRF1 binding to methylated oligo. E3 ubiquitin-protein ligase UHRF1 (Homo sapiens), Q96T88; in the data active means inhibition above about 21%;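 further: UHRF1 SRA domain binding a hemimethylated CpG hairpin DNA probe; 0% = median of test compound wells and 100% = reference inhibitor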
PRMT1 inh: PRMT1 methyltransferase inhibitors, primary screen, biochemical, fluorescence polarization. AID 652257, 2013. hit rate 1.3% among 370,000. recombinant PRMT1, activity-based probe fluorescence polarization. Protein arginine N-methyltransferase 1 (Homo sapiens), Q99873. inhibition, % at 2.79 µM;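 active means inhibition above about 21% made by adding two undisclosed values, limit read from the data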
rCAG bind conf: small molecules binding CAG repeat RNA – biochemical, fluorescence, confirmation | inhibition, % at 3 µM | r(CAG) RNA repeat, TO-PRO-1 dye displacement fluorescence | hit rate 70% among 4,300 | shares compounds with rCAG RNA binder;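 active means inhibition above a per-plate cutoff, the mean inhibition of sample wells plus 3 SD, cut at about 35% in these data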;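 further: loss of TO-PRO-1 fluorescence as compound displaces dye from 1x1 AA loop RNA; 0% = DMSO only wells and 100% = 100 µM mitoxantrone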
DNA CAG counter: displacement of TO-PRO-1 from CAG DNA duplex, counter-screen for rCAG RNA repeat binder project, biochemical, fluorescence, TO-PRO-1 dye, d(CAG) DNA oligo; shares compounds with rCAG RNA binder; d(CAG) DNA oligo TO-PRO-1 dye displacement; hit rate 94% among 4,300; inhibition, % at 3 µM; AID 652068, 2013;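 active means inhibition above its plate's cutoff, the mean test-well inhibition plus 3 SD, cut at about 4.8% in these data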;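 further: 0% = DNA dye mix with DMSO and 100% = 100 µM mitoxantrone; hits displace the dye from DNA and so lower well fluorescence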
The depositor's hits bear a star; . = no result given.

SMILES | ABHD5-PLIN5 inh | LEDGF integ inh | rCAG RNA binder | MBD2 DNA inh | UHRF1 binding | PRMT1 inh | rCAG bind conf | DNA CAG counter
O=C(Nc1cc(S(=O)(=O)Nc2ccccc2F)ccc1Cl)c1ccc(F)cc1F | 2 | -4 | 47* | 6 | -2 | 3 | 42* | 13*
Cc1ccccc1N(C)C(=O)Cn1nnc(-c2ccccc2F)n1 | . | 0 | 2 | 2 | 4 | -4 | . | .
O=C(CSc1nnc(-c2cccnc2)n1-c1ccc(Cl)cc1)Nc1ccccc1-c1ccccc1 | . | -1 | 2 | -1 | 1 | -2 | . | .
O=C(O)CCCn1c(O)c(C=C2N=c3ccccc3=N2)sc1=S | 0 | 2 | 45* | -8 | -7 | 17 | 29 | 6.7*
Cc1ccc(CN2CCCCC(NC(=O)c3ccc(F)cc3)C2=O)cc1 (configuration not stated) | . | -1 | 0 | 1 | 2 | 0 | . | .
CC1OC(Oc2ccc3ccc(=O)oc3c2-c2c(O)ccc3cc(Oc4ccc5ccc(=O)oc5c4)c(=O)oc23)C(O)C(O)C1O (configuration not stated) | 0 | -4 | 38* | -8 | -1 | 2 | 24 | 8.7*
O=C(NC(=S)NNC(=O)c1cc2ccccc2cc1O)c1ccco1 | 7 | 6 | 67* | -3 | -4 | -11 | 53* | 17*
Cc1cccc(Cl)c1-n1nnnc1C1(C)CSCC(=O)N1Cc1ccc(F)cc1 (configuration not stated) | . | 2 | 8 | 0 | -1 | 3 | . | .
Cc1cc(/C=N/Nc2ccc([N+](=O)[O-])cn2)c(C)n1-c1ccc(C(=O)O)cc1 | 2 | 13 | 42* | -1 | -4 | 8 | 32 | 9.4*
COC(=O)[C@]12C[C@H](CC(=O)NCc3ccc(C)o3)C(=O)N(Cc3cccc4ccccc34)C1=C[C@H](COCc1ccccc1)O[C@@H]2C | . | 10 | 10 | -7 | -2 | 17 | . | .
c1nc(NCC2CC2)c2cc(-c3ccc4c(c3)OCO4)ccc2n1 | . | -1 | . | -4 | 2 | 1 | . | .
COc1ccc(S[C@]2(C(=O)N3CCCC3)CC(=O)N(c3ccsc3)[C@@H]2c2ccc(OC)cc2)cc1 | . | -1 | 7 | -1 | 1 | 2 | . | .
Cc1ccc(C(=O)Nc2nc(=O)n(C(=O)c3ccccc3Cl)s2)cc1 | -9 | -2 | 48* | -2 | -3 | -2 | 63* | 17*
O=C(O)CSc1cc(C(=O)c2cc(F)ccc2O)cn2c(=O)c3c(-c4ccccc4)csc3nc12 | 0 | 12 | 85* | 1 | 1 | 5 | 90* | 70*
O=C(NNc1nc2ccccc2s1)Nc1ccc(F)cc1 | -1 | -3 | 8 | 0 | -1 | -2 | . | .
COc1ccc(CN2CCC(CNC(=O)Nc3ccc(C)c(F)c3)CC2)cc1 | . | 0 | 5 | 3 | -3 | -2 | . | .
CSc1nc(SCCO)c2sc3nc(-c4ccco4)c4c(c3c2n1)CC(C)(C)OC4 | 16 | 8 | 39* | 8 | 3 | 22* | 39* | 20*
COc1ccc(/C=C(\NC(=O)c2ccc(OC)cc2)C(=O)Nc2ccccc2C(=O)O)cc1 | -6 | 2 | 39* | -3 | 3 | 1 | 22 | 4
O=C(O)c1cc(-c2ccc(/C=C3/SC(=S)N(Cc4ccccc4)C3=O)o2)ccc1Cl | 5 | -1 | 16 | 2 | 14 | 14 | . | .
C[C@@H]1ON(C)[C@H]2C[C@H]3c4cc(-c5ccc6c(c5)OCO6)ccc4CCN3C[C@@H]12 | . | 3 | 1 | 3 | 0 | -3 | . | .
COc1cccc(NC(=O)Nc2nc(SC(C)(C)C)ns2)c1 | -15 | 1 | 74* | 2 | -1 | 2 | 41* | 32*
Cc1c(-c2ccccc2)nc2ccccc2c1C(=O)O | 14 | . | . | . | . | . | . | .
Cc1ccc(S(=O)(=O)Oc2ccc(C3C4=C(CCCC4=O)N(CCC(=O)O)C4=C3C(=O)CCC4)cc2Cl)cc1 | -5 | -1 | 36* | -4 | 13 | 8 | 37* | 11*
COC(=O)[C@]12C[C@H](CC(=O)NCc3cccc4ccccc34)C(=O)N(Cc3ccco3)C1=C[C@H](COCc1ccccc1)O[C@@H]2C | . | 7 | 9 | 0 | 4 | 0 | . | .
O=c1cc(CSc2ccc(Cl)cc2)[nH]c2[nH]n(-c3ccccc3)c(=O)c12 | 1 | 1 | 56* | 0 | -2 | 24* | 36* | 13*
SMILES | ABHD5-PLIN5 inh | LEDGF integ inh | rCAG RNA binder | MBD2 DNA inh | UHRF1 binding | PRMT1 inh | rCAG bind conf | DNA CAG counter
O=C(/C=C(\Nc1ccc(Br)c(F)c1)c1ccccc1)c1ccccc1 | . | -2 | 1 | -1 | 8 | -1 | . | .
Cc1ccc(OCC(=O)Nc2nnc(S(=O)(=O)N3CCCCCC3)s2)cc1 | 3 | -5 | 18 | -3 | -2 | -2 | . | .
COc1ccccc1NS(=O)(=O)c1cccc(-n2c(O)c(C=Nc3ccccc3C(=O)O)c3ccccc3c2=O)c1 | 1 | -2 | 91* | -5 | -2 | 4 | 91* | 73*
Cc1ccc(S(=O)(=O)Nc2ccc3ccccc3c2[N+](=O)[O-])cc1 | -5 | 11 | 61* | -7 | 2 | -1 | 52* | 18*
NC(=O)CSc1nc2ccccc2c(=O)n1Cc1ccccc1 | 11 | 6 | 3 | 0 | 2 | -1 | . | .
COc1ccc(CC(=O)Nc2ccc(C(=O)O)cc2NC(=O)Cc2ccc(OC)cc2)cc1 | -3 | -1 | 12 | -3 | 2 | -2 | . | .
